The record followed here is PubChem BioAssay.

Calls of active or inactive are those of the source. Unless noted, the rule behind the calls is not given here.

The subject of assay [1] is Wnt5a (protein binding on small-molecule microarray). Nature of the assay: Wnt5a binders on small-molecule microarray, primary screen, biophysical, 635/667 nm fluorescence (AID 1142).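 Note: fluorescence read at 667 nm with signal to noise per printed feature.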 The note with it: 635 nm fluorescence, higher = more signal.
Assay [2] in a line: cell viability in Huh7 cells, primary screen, cytotoxicity control for HCV replication inhibitor project, CellTiter-Glo luminescence, basal, 48 h (AID 1143).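 Note: Huh7 hepatoma cells carrying a hepatitis C replication reporter with no stimulus; test concentration not given here.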 The following applies: Huh7 HCV replicon, higher = more signal, called active from +8 up or from −8 down.
Assay [3] can be described thus: P. aeruginosa biofilm formation inhibitors, primary screen, PAO1 strain, BacTiter-Glo luminescence, LB-PBS (AID 1144). The following applies: 12 h, higher = more signal.
A short description of assay [4]: CREB reporter modulators without forskolin, primary screen, cell-based, PC12, CRE-LacZ reporter, unstimulated (AID 1145). The note with it: no forskolin, luminescence, 4.5 h, higher = more signal, called active from +8 up or from −8 down.
Assay [5] can be described thus: CREB reporter modulators under forskolin, primary screen, cell-based, PC12, CRE-LacZ reporter, forskolin-stimulated (AID 1146).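 Note: PC12 cells with 6xCRE LacZ reporter stimulated by forskolin 10 µM; beta-galactosidase reporter signal reflecting CREB driven transcription.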 The note with it: luminescence, 4.5 h, higher = more signal, called active from +8 up or from −8 down.
Assay [6] has as its target Streptavidin (Streptomyces avidinii) (UniProt P22629). Nature of the assay: streptavidin binders on small-molecule microarray, primary screen, artefact control for SMM compound annotation, biophysical, 635/667 nm fluorescence (AID 1147).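 Note: signal reflects streptavidin binding to arrayed compounds as a control protein.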 The note with it: streptavidin binding, higher = more signal.
A short description of assay [7]: small-molecule binders of probe aInhba, primary screen, biochemical, small-molecule microarray, 635/667 nm fluorescence (AID 1148).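 Note: score merges 667nm spot fluorescence with signal-to-noise for antibody binding to printed compounds.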 The following applies: higher = more signal.
Assay [8] deals with Torsin-1A (Homo sapiens) (UniProt O14656). In words: torsin A binders from cell lysate, primary screen, small-molecule microarray, wild-type, 635/667 nm (AID 1149). The note with it: COS7 hTOR1A-WT lysate, 635 nm fluorescence, higher = more signal.
Sequence of Torsin-1A (Homo sapiens) (O14656 whole entry, looked up): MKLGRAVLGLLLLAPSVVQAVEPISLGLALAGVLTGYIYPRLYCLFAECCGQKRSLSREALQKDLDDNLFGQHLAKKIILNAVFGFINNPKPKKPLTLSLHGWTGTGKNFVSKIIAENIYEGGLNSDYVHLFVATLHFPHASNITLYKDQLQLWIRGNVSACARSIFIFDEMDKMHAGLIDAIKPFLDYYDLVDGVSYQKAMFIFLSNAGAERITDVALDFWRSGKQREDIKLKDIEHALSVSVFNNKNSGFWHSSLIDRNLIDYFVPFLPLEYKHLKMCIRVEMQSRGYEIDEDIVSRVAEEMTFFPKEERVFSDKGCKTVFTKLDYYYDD
Assay [9] has the same target. In words: small-molecule binders of mutant TOR1A in lysate, primary screen, cell lysate, small-molecule microarray, COS7 lysate, 635/667 nm fluorescence (AID 1150).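 Note: score pools 667 nm emission and signal to noise measuring lysate protein binding.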 The following applies: COS7 hTOR1A mutant lysate, 635 nm fluorescence, higher = more signal.
For assay [10], the system named is Sonic hedgehog protein (Shh). In words: small-molecule binders of Shh protein, primary screen, biochemical, small-molecule microarray, 635/667 nm fluorescence (AID 1151).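 Note: Shh protein binding to compounds spotted on small-molecule microarray slides; score combines spot fluorescence intensity with signal-to-noise across triplicate slides.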 The note with it: small-molecule microarray binding, 635 nm fluorescence; higher = more signal.
A short description of assay [11]: E. coli DRC41 culture turbidity changes, primary screen, E. coli filamentation inducer project, strain DRC41, OD650, 48 h (AID 1152).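 Note: E. coli MC1000 strain DRC41 lacking acrAB efflux pump and sulA.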 The following applies: E. coli DRC41 (acrAB sulA), higher = more signal, called active from +8 up or from −8 down.
Assay [12] can be described thus: small-molecule binders of probe aLefty1, primary screen, biochemical, small-molecule microarray, 635/667 nm fluorescence (AID 1153).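 Note: score merges spot fluorescence with signal-to-noise ratio from the scanned slide images.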 The note with it: higher = more signal.
Assay [13] is described as follows: PSAC antagonists in infected red cells, primary screen, cell-based, P. falciparum Indochina, OD700, 1 h (AID 1154). The following applies: P. falciparum Indochina infected RBC osmotic lysis, higher = more signal, called active from +8 up or from −8 down.
Assay [14] is described as follows: PSAC antagonists in infected red cells, primary screen, cell-based, P. falciparum Indochina, OD700, 2 h (AID 1155).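 Note: lysis reports solute entry through the parasite surface anion channel PSAC; channel blockers reduce lysis of infected cells.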 The note with it: P. falciparum Indochina infected erythrocytes, osmotic lysis OD700; higher = more signal, called active from +8 up or from −8 down.
Assay [15] in a line: osmotic lysis modulators in infected erythrocytes, primary screen, PSAC antagonist project, cell-based, P. falciparum Indochina, OD700, 3 h (AID 1156). The following applies: higher = more signal, called active from +8 up or from −8 down.
Assay [16] can be described thus: PSAC antagonists in infected red cells, primary screen, cell-based, P. falciparum Indochina, OD700, 18 h (AID 1157). The note with it: P. falciparum Indochina infected erythrocytes, osmotic lysis OD700, 18 h; higher = more signal, called active from +8 up or from −8 down.
Assay [17] can be described thus: modulators of S6 phosphorylation in cells, primary screen, cell-based, A549, cytoblot, luminescence, serum-stimulated (AID 1158).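 Note: serum-stimulated A549 lung adenocarcinoma cells; signal is phosphorylated S6 detected by cytoblot immunostaining with HRP secondary.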 The note with it: A549 phospho-S6 cytoblot, 5 h, higher = more signal.
In assay [18] the target is NADPH oxidase 2 (Homo sapiens) (UniProt P04839). In words: NOX2-dependent H2O2 signal modulators, primary screen, NOX inhibitor project, cell-based, HEK293-NOX2, PMA-stimulated, Amplex Red fluorescence (AID 1159). Note: test concentration not given here. The following applies: 45 min, higher = more signal, called active from +8 up or from −8 down.
Sequence of NADPH oxidase 2 (Homo sapiens) (P04839 whole entry, looked up): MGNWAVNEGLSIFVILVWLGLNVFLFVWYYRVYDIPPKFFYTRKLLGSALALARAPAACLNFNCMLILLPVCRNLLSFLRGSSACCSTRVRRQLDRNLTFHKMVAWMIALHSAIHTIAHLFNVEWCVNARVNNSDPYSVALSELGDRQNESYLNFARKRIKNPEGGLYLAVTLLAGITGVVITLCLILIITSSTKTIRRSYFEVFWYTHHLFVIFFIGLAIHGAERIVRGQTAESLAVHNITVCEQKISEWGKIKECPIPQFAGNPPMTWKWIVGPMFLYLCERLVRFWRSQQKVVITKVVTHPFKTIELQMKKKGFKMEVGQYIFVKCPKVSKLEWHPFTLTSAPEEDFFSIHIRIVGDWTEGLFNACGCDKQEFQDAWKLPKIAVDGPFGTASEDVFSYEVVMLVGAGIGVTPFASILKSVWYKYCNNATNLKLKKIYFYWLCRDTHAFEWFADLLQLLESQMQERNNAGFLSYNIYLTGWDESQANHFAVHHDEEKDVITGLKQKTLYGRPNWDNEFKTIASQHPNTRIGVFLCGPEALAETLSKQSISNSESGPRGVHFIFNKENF
Assay [19] addresses NADPH oxidase 4 (Homo sapiens) (UniProt Q9NPH5). In words: NOX4-dependent H2O2 signal modulators, primary screen, NOX inhibitor project, cell-based, HEK293-NOX4, tetracycline-induced, Amplex Red fluorescence (AID 1160). The note with it: 45 min, higher = more signal, called active from +8 up or from −8 down.
The target of assay [20] is NADPH oxidase 5 (Homo sapiens) (UniProt Q96PH1). In words: NOX5-dependent H2O2 signal modulators, primary screen, NOX inhibitor project, cell-based, HEK293-NOX5, Amplex Red fluorescence (AID 1161). The note with it: HEK293-NOX5, ionomycin, 45 min, higher = more signal.
Sequence of NADPH oxidase 5 (Homo sapiens) (Q96PH1 whole entry, looked up): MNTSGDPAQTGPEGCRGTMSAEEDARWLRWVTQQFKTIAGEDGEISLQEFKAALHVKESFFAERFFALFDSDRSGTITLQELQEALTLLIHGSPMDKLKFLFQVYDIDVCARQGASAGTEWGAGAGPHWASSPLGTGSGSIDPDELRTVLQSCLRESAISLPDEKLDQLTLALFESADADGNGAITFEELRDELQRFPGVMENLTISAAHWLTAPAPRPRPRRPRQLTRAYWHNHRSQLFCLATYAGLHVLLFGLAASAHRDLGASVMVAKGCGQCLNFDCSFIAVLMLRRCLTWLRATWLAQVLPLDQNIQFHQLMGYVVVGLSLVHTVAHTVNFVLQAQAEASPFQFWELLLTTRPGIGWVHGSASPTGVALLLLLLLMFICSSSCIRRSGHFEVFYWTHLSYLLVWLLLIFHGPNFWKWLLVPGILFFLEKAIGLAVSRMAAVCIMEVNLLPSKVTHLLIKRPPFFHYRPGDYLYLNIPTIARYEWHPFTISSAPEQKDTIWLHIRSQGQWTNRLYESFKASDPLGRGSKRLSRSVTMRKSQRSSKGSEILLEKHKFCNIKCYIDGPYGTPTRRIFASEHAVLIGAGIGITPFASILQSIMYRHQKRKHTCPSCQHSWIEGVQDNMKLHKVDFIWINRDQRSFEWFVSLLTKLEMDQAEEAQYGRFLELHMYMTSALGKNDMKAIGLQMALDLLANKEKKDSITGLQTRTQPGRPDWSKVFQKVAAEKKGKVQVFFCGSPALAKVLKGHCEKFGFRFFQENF

Sequence of NADPH oxidase 4 (Homo sapiens) (Q9NPH5 whole entry, looked up): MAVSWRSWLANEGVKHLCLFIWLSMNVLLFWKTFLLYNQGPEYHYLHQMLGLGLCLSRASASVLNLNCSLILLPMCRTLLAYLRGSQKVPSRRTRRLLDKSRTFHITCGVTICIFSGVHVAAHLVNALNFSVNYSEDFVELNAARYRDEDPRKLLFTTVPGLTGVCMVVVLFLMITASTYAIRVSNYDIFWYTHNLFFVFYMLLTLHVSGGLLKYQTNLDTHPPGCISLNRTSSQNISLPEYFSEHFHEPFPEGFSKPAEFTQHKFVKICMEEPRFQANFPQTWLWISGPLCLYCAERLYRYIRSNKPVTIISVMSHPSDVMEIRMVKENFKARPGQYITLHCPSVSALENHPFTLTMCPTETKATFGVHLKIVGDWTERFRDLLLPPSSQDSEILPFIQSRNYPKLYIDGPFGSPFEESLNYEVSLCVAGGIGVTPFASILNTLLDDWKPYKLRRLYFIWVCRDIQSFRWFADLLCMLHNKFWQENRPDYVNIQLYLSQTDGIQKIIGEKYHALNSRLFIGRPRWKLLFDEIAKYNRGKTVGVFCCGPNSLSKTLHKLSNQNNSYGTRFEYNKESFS
Sequence of Streptavidin (Streptomyces avidinii) (P22629 whole entry, looked up): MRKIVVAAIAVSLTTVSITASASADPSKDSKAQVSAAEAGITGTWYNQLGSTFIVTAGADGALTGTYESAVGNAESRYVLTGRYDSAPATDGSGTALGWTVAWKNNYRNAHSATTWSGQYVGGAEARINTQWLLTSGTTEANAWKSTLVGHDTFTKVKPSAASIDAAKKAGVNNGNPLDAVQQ

With `O=C1O[C@H](c2ccccc2)[C@H](c2ccccc2)N2[C@H]1[C@@H](C(=O)NC[C@H](O)c1ccccc1)[C@]1(C(=O)Nc3ccccc31)[C@H]2c1ccc(O)cc1`, the composite z-score in [1] was 0.378; in assay [6], 0.287; in assay [7], -0.128; with Torsin-1A (Homo sapiens) [8] it was 0.643; in the assay with Torsin-1A (Homo sapiens) [9] it was 0.506; in [10], 1.5. For the same compound, the composite z-score in [12] came to 0.0191. The z-score in assay [2] is -1.1 (inactive); in [3], -1.25 (inactive); in assay [4] it was -1.29 (inactive); in [5], -0.423 (inactive); in assay [11], 0.281 (inactive); in assay [13], 2.49 (inactive). Also, the z-score in [14] is 1.29 (inactive); in assay [15] it was -0.214 (inactive); in assay [16] it was 1.29 (inactive); in assay [17], -0.482; in [18], -0.0983 (inactive); in assay [19], -0.705 (inactive). The compound also yielded a z-score in assay [20] of 0.152.

For the compound `COCCCNC(=O)[C@@H]1c2ccccc2C(=O)N(Cc2ccccc2OC)[C@H]1c1ccc(CO)cc1`, the composite z-score in assay [1] is 0.924; in [6], -0.665; in assay [7], -0.0136; with Torsin-1A (Homo sapiens) [8] it was 0.825; with Torsin-1A (Homo sapiens) [9], -0.206; in assay [10] it was 2.03. For the same compound, in assay [12], the composite z-score worked out at 0.278. Further, the z-score was -4.79 (inactive) in assay [2]; -2.25 (inactive) in [3]; -0.502 (inactive) in assay [4]; 0.715 (inactive) in assay [5]; 0.876 (inactive) in [11]; 1.54 (inactive) in [13]. The z-score in assay [14] is -0.0902 (inactive); in assay [15], 0.591 (inactive); in [16] it was -0.631 (inactive); in [17], 2.45; in assay [18], -1.79 (inactive); in assay [19], -3.52 (inactive). In [20], this compound had a z-score of -5.09.

In the case of `[N-]=[N+]=NCc1ccccc1[C@@H]1OC(c2ccc(OCCCO)cc2)=N[C@]1(CCS(=O)(=O)c1ccccc1)C(=O)N1CCOCC1`, the composite z-score is 0.477 in assay [1]; 1.5 in assay [6]; 0.351 in assay [7]; 0.796 in the assay with Torsin-1A (Homo sapiens) [8]; 0.947 with Torsin-1A (Homo sapiens) [9]; -0.149 in assay [10]. In assay [12], this compound registered a composite z-score of 0.533. Also, the z-score in assay [2] is -4.07 (inactive); in assay [3] it was -0.344 (inactive); in assay [4], 1.59 (inactive); in assay [5] it was -1.08 (inactive); in assay [11], 1.79 (inactive); in assay [13] it was 26.1 (active). The z-score in assay [14] was 12.5 (active); in assay [15], 3.79 (inactive); in assay [16] it was 0.45 (inactive); in assay [17], 1.88; in assay [18], 1.21 (inactive); in assay [19], 1.18 (inactive). In assay [20], this compound had a z-score of 1.2.

As to `C[C@H]1C2[C@H](Cc3ccccc3)NC(=O)[C@]23C(=O)NCC(=O)N2CCC[C@H]2C(=O)NC/C=C/CCC/C=C/C3[C@@H]2O[C@]12C` (stereo not given in full), the composite z-score is -0.376 in assay [1]; -1.3 in assay [6]; -0.179 in assay [7]; -0.793 with Torsin-1A (Homo sapiens) [8]; -0.333 with Torsin-1A (Homo sapiens) [9]; 0.468 in assay [10]. This compound also had a composite z-score in assay [12] of -0.103. Further, the z-score is -1.02 (inactive) in assay [2]; 0.785 (inactive) in assay [3]; 1.32 (inactive) in assay [4]; -1.25 (inactive) in assay [5]; 1.38 (inactive) in assay [11]; 1.44 (inactive) in [13]. The z-score in assay [14] was -0.0812 (inactive); in assay [15], 0.391 (inactive); in [16] it was 0.133 (inactive); in assay [17], 0.781; in assay [18], 1.61 (inactive); in assay [19], -0.66 (inactive). Moreover, the z-score in assay [20] is 1.88.

As for `CC[C@@H]1C=C(C(=O)O)[C@H](c2cccc3ccccc23)N1S(=O)(=O)c1ccc(C)cc1`, the composite z-score in assay [1] is 0.0605; in assay [6], 0.985; in [7] it was -0.128; with Torsin-1A (Homo sapiens) [8], 0.224; with Torsin-1A (Homo sapiens) [9], 0.331; in assay [10] it was -0.173. Further, in assay [12], the composite z-score amounted to 0.0774. Besides, the z-score in [2] is -0.0086 (inactive); in [3], 0.235 (inactive); in [4], -0.723 (inactive); in [5], 0.754 (inactive); in assay [11] it was -0.453 (inactive); in assay [13], 1.26 (inactive). The z-score in assay [14] was 1.2 (inactive); in assay [15], -0.129 (inactive); in assay [16], 0.708 (inactive); in assay [17], -0.769; in [18], 0.338 (inactive); in [19] it was -0.931 (inactive). This compound displayed a z-score in [20] of 0.133.
